sEH activator: soluble epoxide hydrolase activators, primary screen, biochemical, human sEH | Bifunctional epoxide hydrolase 2 (Homo sapiens), P34913 | purified human sEH enzymatic activity, activator screen | activation, % at 2 µM | 0.04% of 91,000 active; in the data active = activation above about 37%
PostGolgi ctrl: growth inhibition of yeast control strain, primary screen, counter-screen for post-Golgi transport modulator project; 5% of 98,000 active; efflux-deficient yeast background strain, growth absorbance A615, 16 h; inhibition, % at 10 µM
PostGolgi yeast: phenotypic screen on post-Golgi transport, primary screen; post-Golgi transport phenotypic cell assay; 0.9% of 98,000 active; AID 739, 2007; inhibition, % at 10 µM;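 also: yeast cells grown in 1536-well plates; yeast grown about 18 h at 30C before absorbance read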
sEH inhibitor: soluble epoxide hydrolase inhibitors, primary screen, biochemical, human sEH; 0.34% of 91,000 active; inhibition, % at 2 µM; recombinant human sEH enzymatic activity assay; in the data active = inhibition above about 80%
Cav3 T inh: Cav3.2 calcium influx blockers – cell-based, Fluo-4 calcium fluorescence, FDSS, MLSMR library, primary screen; Voltage-dependent T-type calcium channel subunit alpha-1H (Homo sapiens), O95180; Cav3.2-expressing cells; hits give low values; B-score at 10 µM; 4% of 100,000 active; AID 449739, 2010;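 active = single-dose well whose peak fluorescence ratio is a statistical outlier from its plate by either plate-standardised score or position-corrected B-score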
Numbers without * were called inactive; . = no result shown. Hits are enriched below; roughly 7.8% of the tested compounds scored in any of these assays. Rule as the data show it, unless noted: active = inhibition above about 30%; inactive = the rest.

SMILES	sEH activator	PostGolgi ctrl	PostGolgi yeast	sEH inhibitor	Cav3 T inh
Cc1ccc(C)c(N2CCN(C(=O)CCCn3c(=S)[nH]c4cc5c(cc4c3=O)OCO5)CC2)c1	-16.4	26.9	-0.2	17.5	-8.56*
CCS(=O)(=O)N1CCN(c2ccccn2)CC1	3.7	-3.5	5.7	-4.4	.
O=C(c1ccco1)N1CCN=C1SCc1cccnc1	9.7	-2.1	30.1*	-6.4	0.947
OCC[C@@H]1C[C@@H](O)[C@H](O)[C@]2(CCCO2)O1	.	.	.	.	0.202
COc1ccc(N(C)C(=O)CCS(=O)(=O)c2cccc3nonc23)c(OC)c1	4.5	33.6*	-1.1	-6.4	0.473
CC(C)Oc1ccc(/C=N/NC(=O)C(CSCc2ccccc2)NC(=O)c2ccc([N+](=O)[O-])cc2)cc1 (stereo not given)	-1.8	.	.	4.5	-7.37*
COc1cccc(SCc2noc(C(=O)NCCN(C)C)c2C(=O)NCCN(C)C)c1	.	.	.	.	0.678
CCOC(=O)C(C)Oc1ccc2c(C)cc(=O)oc2c1C(C)=O (stereo not given)	-4.5	2.8	33.0*	3.6	0.285
CCOc1ccc(N2C(=O)CS/C2=N/NC(=O)COc2ccc3ccccc3c2)cc1	-6.8	20.1	5.3	5.7	-3.46*
CCOC(=O)c1sc(NC(=O)c2ccccc2OC)nc1C	2.0	41.8*	-1.6	0.3	0.681
COCC(=O)N(Cc1ccccc1)c1ccccn1	4.5	16.3	2.2	-0.6	-0.275
Cc1ccc(-c2nnc3n2CCCCC3)cc1	-2.9	13.2	1.6	1.0	-0.0527
CN(C)c1ccc(NC(=O)CN2CCN(S(=O)(=O)c3cc(Cl)ccc3Cl)CC2)cc1	-8.9	13.2	2.3	11.2	-4.12*
CC1CC(C)CN(S(=O)(=O)c2ccc(NC(=O)C3COc4ccccc4O3)cc2)C1 (stereo not given)	.	38.0*	3.2	.	-4.06
CCN1CCN(c2nc(SC)nc3sc4c(c23)CC(C)(C)OC4)CC1	.	1.1	3.6	.	-0.787
O=S(=O)(Cc1ccc(Cl)cc1)c1ccccc1-c1nnc(-c2ccc(Cl)cc2)o1	8.6	28.7	10.3	-9.0	.
C=CCCC(=O)Nc1nc(C)c(-c2csc(Nc3cc(OC)ccc3OC)n2)s1	-17.7	32.9*	3.3	18.3	-0.0284
CC(C)CCSc1nc(N2CCOCC2)c2c(c1C#N)CC(C)(C)OC2	-5.2	18.0	-3.0	5.7	-3.8*
O=[N+]([O-])c1ccc(N=Nc2ccc(O)cc2O)cc1	-10.2	4.2	-3.0	7.5	-8.79*
COc1ccc(NC(=O)C2CCCN2C(=O)Nc2ccccc2)cc1OC (stereo not given)	1.2	.	.	-0.9	1.05
CNc1oc(-c2cccs2)nc1C#N	17.8	0.4	-9.3	-19.6	.
CCOC(=O)N1CCC(N2Cc3cccc(C(=O)Nc4ccc(CC)cc4)c3C2=O)CC1	-5.2	34.4*	-0.2	4.5	0.0182
CC(C)NC(=O)C1CCN(C(=O)c2cc3sccc3n2Cc2ccc(F)cc2)CC1	5.2	3.7	-1.4	-4.5	-0.446
CC(C)(C)c1ccc(C(=O)NCc2ccc(Cl)cc2)cc1	-10.7	6.8	-6.6	12.7	-1.03
COc1cccc(-c2csc(N3CCN(C(=S)Nc4ccccc4OC)CC3)n2)c1	9.3	12.7	-4.2	-6.0	-2.64
SMILES	sEH activator	PostGolgi ctrl	PostGolgi yeast	sEH inhibitor	Cav3 T inh
C=CCNc1oc(Cc2cccc3ccccc23)nc1C#N	10.0	18.7	-14.9	-6.2	-3
O=C(Cc1c(F)cccc1Cl)Nc1ccncc1	-1.0	25.1	37.0*	0.8	1.03
Cc1ccc(-c2csc3ncnc(Sc4nnc(CN5CCCCCC5=O)o4)c23)cc1	.	19.7	-4.9	.	-6.69*
Cc1cc(C)n(-c2nnc(C)n2/N=C/c2ccco2)n1	-2.9	-0.1	1.6	1.1	0.162
O=C(Oc1nsnc1N1CCOCC1)N(c1ccccc1)c1ccccc1	.	30.4*	15.1	.	-3.77
COc1ccc(-c2n[nH]c(=S)n2C2CCCCC2)cc1	-17.9	28.2	11.2	16.8	-1.98
Cc1ccc(NC(=O)N(Cc2ccc3c(c2)OCO3)Cc2cc3cc4c(cc3[nH]c2=O)OCCO4)cc1	2.0	55.9*	24.2	-2.0	-0.835
CCCCNC(=S)NNC(=O)c1cccnc1	1.9	.	.	0.8	0.0121
CCc1ccc2oc(-c3cc(N)ccc3O)nc2c1	0.6	52.7*	21.6	-1.1	1.28
CC(NC(=O)COc1ccccc1)C(c1ccccc1)N1CCN(C)CC1 (stereo not given)	.	-0.5	-1.9	.	-0.00775
Cc1sc(NC(=O)c2ccco2)c(C(c2cccnc2)N2CCCC2)c1C (stereo not given)	.	38.8*	-0.1	.	-0.818
COc1ccc(NC2=C(C)C(=O)CC2)cc1	4.5	45.8*	-4.0	-3.8	0.751
O=C(CN(Cc1ccco1)C(=O)c1ccccc1)Nc1ccc(Cl)c(Cl)c1	-23.3	39.0*	-8.2	25.5	-8.68*
CCCCn1c(N)c(N(CCOC)C(=O)CSc2nc3ccc(C)cc3[nH]2)c(=O)[nH]c1=O	4.1	4.8	5.8	-2.8	0.0336
CCOc1ccccc1OCCCCCc1c(C)n[nH]c1C	.	11.8	-6.0	.	-3.6*
CCc1ccc(N(C(=O)c2csnn2)C(C(=O)NC(C)(C)C)c2ccncc2)cc1 (stereo not given)	-13.1	-1.7	35.0*	11.3	0.367
Cc1ccc(-n2c(C)nnc2SCC(=O)Nc2ccccc2)cc1	0.9	.	.	-0.9	-0.314
CC(=O)N1CCN=C1SCc1ccc(Cl)cc1	.	34.5*	2.9	.	0.219
CCn1cc(C(=O)OCc2ccccc2)c(=O)c2ccc(C)nc21	0.7	14.3	8.7	0.5	-0.0223
COCCCNC(=O)c1sc2ncnc(N3CCc4ccccc4C3)c2c1C	-6.5	.	.	7.7	-1.25
O=C(Cc1ccccc1)Nc1ccc(NC(=O)C2CC2)nc1	0.7	39.2*	-11.8	-1.7	0.899
CN1c2ccccc2C(O)=C(C(=S)Nc2ccc(F)c(Cl)c2)S1(=O)=O	9.8	20.3	17.2	-7.3	-10.8*
CCOC(=O)c1c(C)[nH]c(C(=O)COC(=O)C(C)N2C(=O)C3CCCCC3C2=O)c1C (stereo not given)	.	-7.2	-10.0	.	-3.22*
Cc1ccc(C)n1-c1sc2c(c1C#N)CCC(C)C2 (stereo not given)	13.1	2.6	-8.5	-15.1	-0.769
O=C(Oc1ccccc1)c1ccccc1OS(=O)(=O)c1ccccc1	-9.7	25.6	-7.2	9.5	-2.47
COC(=O)CNC(=O)c1ccccc1	.	.	.	.	1.01
CC(/C=C/c1ccco1)=N/NC(=O)Cc1cccs1	-0.3	5.9	5.0	2.5	1.1
